# Assay results taken from PubChem BioAssay AID1304 (The Scripps Research Institute Molecular Screening Center, 2008).
# The whole screen tested about 220,000 compounds, of which about 800 (0.36%) were called active. Only a selection was taken, and actives are over-represented in it overall. A number with no mark means an inactive call. Cut-off read from the data, not from the text of the source: active = activation above about 33% (passing the limit was not always enough); inactive = the rest.
# Molecular target: Neuropeptide Y receptor type 1 (Homo sapiens) (UniProt P25929)
# Assay: activation enhancers of human NPY-Y1 – cell-based, primary screen (AID 1304);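 note: cells stimulated with NPY at EC10 then isoproterenol at EC100; 0% = low agonist plus stimulus and 100% = saturating agonist plus stimulus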
# Conditions: NPY-Y1 expressing cells, potentiator/agonist activation; at 3.6 µM; stronger effect = higher value
# Neuropeptide Y receptor type 1 (Homo sapiens), sequence (P25929 whole entry, looked up): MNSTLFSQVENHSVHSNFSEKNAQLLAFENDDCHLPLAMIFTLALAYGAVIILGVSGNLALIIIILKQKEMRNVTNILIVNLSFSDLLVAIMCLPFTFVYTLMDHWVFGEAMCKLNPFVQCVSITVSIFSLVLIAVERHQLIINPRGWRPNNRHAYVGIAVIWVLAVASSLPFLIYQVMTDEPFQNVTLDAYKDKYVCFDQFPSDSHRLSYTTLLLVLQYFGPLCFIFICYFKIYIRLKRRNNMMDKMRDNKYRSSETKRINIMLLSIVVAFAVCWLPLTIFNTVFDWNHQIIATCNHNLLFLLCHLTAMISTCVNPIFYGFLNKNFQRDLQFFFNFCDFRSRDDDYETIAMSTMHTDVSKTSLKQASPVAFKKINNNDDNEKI
row,Compound,activation
1,CNC(=O)Nc1ccc(C(O)(C(=O)OC)C(F)(F)F)cc1 (stereo not given),-6.66%
2,Cc1nn(Cc2ccccc2Cl)c(Cl)c1C(=O)OC(C(=O)NC(N)=O)C(C)C (stereo not given),49.5% (active)
3,Cc1cccc(NC(=O)OC2CN3CCC2CC3)c1 (stereo not given),11.8%
4,Cn1c(O)c(C(=Nc2ccc(F)cc2)c2ccccc2)c(=O)n(C)c1=O,-6.6%
5,Fc1ccc(C2N3CCCN23)cc1 (stereo not given),-11.3%
6,O=c1[nH]c(=O)n(Cc2ccccc2)c(O)c1/C=N/Nc1c(F)c(F)c(F)c(F)c1F,-7.15%
7,CSc1nc2ccc(C)cc2c(=O)n1-c1cccnc1,1.29%
8,CCOc1cccc(=NC2CCCCC2)c2c(C)[nH]c(C)c12,11.4%
9,CC1(C)Cc2c(C#N)c(N3CCNCC3)nc(-c3ccco3)c2CS1,59.2% (active)
10,C/C=C/CC1(CC)C(=O)NC(=S)NC1=O,11.2%
11,CCN1CC2C3CCC(C)(O3)C2C1 (stereo not given),11.9%
12,CSC1=NP(=S)(SC)N(C)c2nc3n(c21)CCC3 (stereo not given),42.8% (active)
13,CC(=O)Cc1ccc(OC(C)C)cc1,8.4%
14,CCOP(=O)(OCC)C(NC(=O)c1ccc(OC)cc1)C(Cl)(Cl)Cl (stereo not given),4.01%
15,CCC1(C)CC(CCNCc2ccc(N(C)C)cc2)(c2ccc(F)cc2)CCO1 (stereo not given),16.3%
